Several values for one entry are separate records, joined by “and”; a condition that tells them apart may be missing. Identical values can stand only once. Screen size: about 5,500 compounds; about 2,000 (36%) were called active. Roughly 18% stayed inconclusive and do not appear here. Rule as the data show it: active = normalized growth mostly below about 0.91 (no sharp cut-off); inconclusive = no clear call, values can overlap the other calls; inactive = mostly above about 0.92. Some of the results follow.
Assay: chemical genetic growth profiling, strain panel (AID 1159580);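 also: tested at 20 µM; growth read once vehicle control cultures reached saturation at 30 °C; 1 = growth at the plate median or of vehicle wells; lower values mean less growth of the strain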
Details: S. cerevisiae deletion strains, growth OD

Measured: normalized growth

CC12CCC3C(=CCc4cc(O)ccc43)C1CCC2=O (stereo not given)
active: locus YDR137W, strain rgp1, active compounds read low 0.614 | locus YDR162C, strain NBP2, active compounds read low 0.515 | locus YLR039C, strain RIC1, active compounds read low 0.397 | locus YLR262C, strain YPT6 (second series), active compounds read low 0.598 | locus YLR262C, strain YPT6, active compounds read low 0.377 | locus YLR342W, strain FKS1 (second series), active compounds read low 0.76 | locus YNL307C, strain MCK1, active compounds read low 0.826 | locus YNR052C, strain pop2, active compounds read low 0.901 | locus YOR184W, strain ser1, active compounds read low 0.81 | locus YPR163C, strain tif3, active compounds read low 0.875
inactive: locus YAL021C, strain ccr4, active compounds read low 0.932 | locus YAL026C, strain drs2, active compounds read low 0.992 | locus YAL030W, strain snc1, active compounds read low 0.998 | locus YBL061C, strain skt5, active compounds read low 0.971 | locus YBR009C, strain hhf1, active compounds read low 0.972 | locus YBR021W, strain FUR4, active compounds read low 0.913 | locus YBR023C, strain chs3, active compounds read low 0.974 | locus YBR171W, strain sec66, active compounds read low 0.986 | locus YBR229C, strain ROT2, active compounds read low 0.989 | locus YBR231C, strain swc5, active compounds read low 0.978 | locus YBR279W, strain paf1, active compounds read low 0.964 | locus YCL011C, strain gbp2, active compounds read low 0.98 | locus YCL016C, strain dcc1, active compounds read low 0.99 | locus YCL029C, strain bik1, active compounds read low 0.995 | locus YCL061C, strain MRC1, active compounds read low 0.965 | locus YCL069W, strain vba3, active compounds read low 0.964 | locus YCR088W, strain abp1, active compounds read low 0.981 | locus YDL005C, strain med2, active compounds read low 0.959 | locus YDL035C, strain GPR1, active compounds read low 0.898 | locus YDL040C, strain nat1, active compounds read low 0.995 | locus YDL074C, strain BRE1, active compounds read low 0.882 | locus YDL101C, strain DUN1, active compounds read low 0.975 | locus YDL185W, strain tfp1, active compounds read low 1.01 | locus YDL192W, strain arf1, active compounds read low 0.956 | locus YDR001C, strain nth1, active compounds read low 0.976 | locus YDR069C, strain doa4, active compounds read low 0.966 | locus YDR101C, strain arx1, active compounds read low 1.01 | locus YDR150W, strain NUM1, active compounds read low 0.991 | locus YDR159W, strain sac3, active compounds read low 0.978 | locus YDR195W, strain ref2 1.12 | locus YDR297W, strain sur2, active compounds read low 0.983 | locus YDR318W, strain mcm21, active compounds read low 0.962 | locus YDR334W, strain swr1, active compounds read low 0.936 | locus YDR335W, strain msn5, active compounds read low 0.925 | locus YDR388W, active compounds read low 0.983 | locus YDR392W, strain spt3, active compounds read low 0.937 | locus YDR502C, strain sam2, active compounds read low 0.961 | locus YEL003W, strain gim4, active compounds read low 0.945 | locus YEL037C, strain rad23, active compounds read low 0.99 | locus YEL061C, strain CIN8 (second series), active compounds read low 0.957 | locus YEL061C, strain CIN8, active compounds read low 0.967 | locus YER015W, strain faa2, active compounds read low 0.938 | locus YER016W, strain bim1, active compounds read low 0.976 | locus YER110C, active compounds read low 0.993 | locus YER111C, strain swi4, active compounds read low 0.989 | locus YER155C, strain BEM2 (second series), active compounds read low 0.987 | locus YER155C, strain BEM2, active compounds read low 0.994 | locus YER167W, strain BCK2, active compounds read low 0.988 | locus YFR010W, strain ubp6, active compounds read low 0.964 | locus YGL078C, strain dbp3, active compounds read low 1 | locus YGL086W, strain mad1, active compounds read low 0.949 | locus YGL167C, strain pmr1, active compounds read low 0.96 | locus YGL173C, strain kem1, active compounds read low 0.959 | locus YGL227W, strain vid30, active compounds read low 0.989 | locus YGL240W, strain doc1, active compounds read low 0.946 | locus YGL248W, strain PDE1, active compounds read low 0.936 | locus YGL253W, strain hxk2, active compounds read low 0.961 | locus YGR078C, strain PAC10, active compounds read low 0.903 | locus YGR135W, strain pre9, active compounds read low 0.952 | locus YGR229C, strain SMI1, active compounds read low 0.964 | locus YGR252W, strain gcn5, active compounds read low 0.882 | locus YHR013C, strain ard1, active compounds read low 0.994 | locus YHR027C, strain rpn1, active compounds read low 0.976 | locus YHR030C, strain SLT2, active compounds read low 0.981 and 1.03 | locus YHR079C, strain IRE1 (second series), active compounds read low 1.01 | locus YHR079C, strain IRE1, active compounds read low 1.03 | locus YHR094C, strain hxt1, active compounds read low 1.01 | locus YHR129C, strain ARP1, active compounds read low 0.968 | locus YHR142W, strain chs7, active compounds read low 0.929 | locus YHR200W, strain rpn10, active compounds read low 1 | locus YIL066C, strain RNR3, active compounds read low 0.881 | locus YIL073C, strain SPO22, active compounds read low 0.897 | locus YIL125W, strain kgd1, active compounds read low 0.994 | locus YIR030C, strain dcg1, active compounds read low 0.993 | locus YJL092W, strain hpr5, active compounds read low 0.993 | locus YJL095W, strain BCK1 (second series), active compounds read low 0.982 | locus YJL095W, strain BCK1, active compounds read low 0.819 and 1.04 | locus YJL115W, strain asf1, active compounds read low 0.97 | locus YJL129C, strain trk1, active compounds read low 0.965 | locus YJL134W, strain LCB3, active compounds read low 0.988 | locus YJL154C, strain vps35, active compounds read low 0.983 | locus YJL164C, strain tpk1, active compounds read low 0.964 | locus YJL166W, strain qcr8, active compounds read low 0.952 | locus YJL168C, strain set2, active compounds read low 0.994 | locus YJL187C, strain SWE1 (second series), active compounds read low 0.928 | locus YJR043C, strain POL32, active compounds read low 0.933 | locus YJR066W, strain TOR1, active compounds read low 0.99 | locus YKL009W, strain mrt4, active compounds read low 0.948 | locus YKL068W, active compounds read low 0.995 | locus YKL085W, strain MDH1 (second series), active compounds read low 0.98 | locus YKL085W, strain MDH1, active compounds read low 0.98 | locus YKL160W, strain elf1, active compounds read low 0.942 | locus YKL190W, strain CNB1, active compounds read low 0.977 | locus YKR001C, strain vps1, active compounds read low 0.908 | locus YKR091W, strain srl3, active compounds read low 0.98 | locus YLL001W, strain dnm1, active compounds read low 0.94 | locus YLL026W, active compounds read low 0.988 | locus YLL041C, strain sdh2, active compounds read low 0.974 | locus YLR027C, strain aat2, active compounds read low 0.968 | locus YLR058C, strain SHM2, active compounds read low 0.958 | locus YLR102C, strain apc9, active compounds read low 1.02 | locus YLR113W, strain HOG1, active compounds read low 1.07 | locus YLR221C, strain rsa3, active compounds read low 0.956 | locus YLR258W, strain gsy2, active compounds read low 0.968 | locus YLR268W, strain sec22, active compounds read low 0.973 | locus YLR320W, strain mms22, active compounds read low 0.94 | locus YLR330W, strain CHS5, active compounds read low 0.979 | locus YLR342W, strain FKS1, active compounds read low 0.914 | locus YLR357W, strain rsc2, active compounds read low 1.02 | locus YLR370C, strain arc18, active compounds read low 0.98 | locus YLR371W, strain rom2, active compounds read low 0.986 | locus YLR384C, strain iki3, active compounds read low 0.96 | locus YLR418C, strain cdc73, active compounds read low 0.905 | locus YML016C, strain PPZ1, active compounds read low 0.973 | locus YML032C, strain rad52, active compounds read low 0.958 | locus YML120C, strain ndi1, active compounds read low 0.971 | locus YML124C, strain tub3, active compounds read low 0.995 | locus YMR058W, strain fet3, active compounds read low 0.959 | locus YMR078C, strain ctf18, active compounds read low 0.994 | locus YMR125W, strain sto1, active compounds read low 0.988 | locus YMR129W, active compounds read low 0.987 | locus YMR205C, strain PFK2, active compounds read low 0.945 | locus YMR223W, strain ubp8, active compounds read low 0.973 | locus YMR231W, strain pep5, active compounds read low 0.969 | locus YMR307W, strain GAS1, active compounds read low 0.763 | locus YNL067W, strain RPL9B, active compounds read low 0.935 | locus YNL071W, strain lat1, active compounds read low 0.978 | locus YNL128W, strain TEP1, active compounds read low 0.967 | locus YNL183C, strain NPR1, active compounds read low 0.986 | locus YNL209W, strain ssb2, active compounds read low 0.973 | locus YNL233W, strain BNI4, active compounds read low 0.936 | locus YNL248C, strain rpa49, active compounds read low 0.908 | locus YNL250W, strain rad50, active compounds read low 0.992 | locus YNL271C, strain bni1, active compounds read low 0.974 | locus YNL298W, strain CLA4, active compounds read low 0.963 | locus YNL322C, strain KRE1 (second series), active compounds read low 0.984 | locus YNL322C, strain KRE1, active compounds read low 0.988 | locus YNR049C, strain mso1, active compounds read low 0.987 | locus YOL006C, strain TOP1, active compounds read low 0.618 | locus YOL012C, strain htz1 1.37 | locus YOL147C, strain pex11, active compounds read low 1 | locus YOR001W, strain rrp6, active compounds read low 0.955 | locus YOR061W, strain CKA2, active compounds read low 0.971 | locus YOR069W, strain VPS5, active compounds read low 0.978 | locus YOR070C, strain gyp1, active compounds read low 0.979 | locus YOR080W, strain dia2, active compounds read low 0.963 | locus YOR083W, strain WHI5, active compounds read low 0.934 | locus YOR106W, strain vam3, active compounds read low 0.902 | locus YOR136W, strain idh2, active compounds read low 1.01 | locus YOR144C, strain elg1, active compounds read low 0.993 | locus YOR231W, strain MKK1, active compounds read low 1.04 | locus YOR265W, strain rbl2, active compounds read low 0.977 | locus YOR270C, strain vph1, active compounds read low 0.852 | locus YOR290C, strain snf2, active compounds read low 0.961 | locus YOR316C, strain cot1, active compounds read low 0.987 | locus YPL051W, strain arl3, active compounds read low 0.916 | locus YPL055C, strain LGE1, active compounds read low 0.89 | locus YPL078C, strain atp4, active compounds read low 0.908 | locus YPL106C, strain sse1, active compounds read low 0.992 | locus YPL240C, strain hsp82, active compounds read low 0.986 | locus YPL256C, strain CLN2, active compounds read low 1.06 | locus YPR119W, strain clb2, active compounds read low 1 | locus YPR141C, strain kar3, active compounds read low 0.996 | locus YPR167C, strain met16, active compounds read low 0.975 | strain wtn01, active compounds read low 0.986

From PubChem BioAssay AID1159580 (chemical genetic matrix, 2015)
